# Reference: ChEMBL document CHEMBL4513146, “CO-ADD screening of Karazin Kharkiv National University (Ukraine) compounds”
# Entries with a potency or affinity are not part of this list.
# Columns and labels:
# Klebsiella pneumoniae = details: Concentration 32 ug.mL-1;; ASSAY_TEST Inhibition of Bacterial Growth; detection method Absorption (OD600); MEDIA CAMHB; plate type 384well; NBS; CORNING #3640; time 18 hr
# Candida albicans = details: Concentration 32 ug.mL-1; ASSAY_TEST Inhibition of Fungal Growth; detection method Absorption (OD530)
# Cryptococcus neoformans = details: Concentration 32 ug.mL-1; ASSAY_TEST Inhibition of Fungal Growth; detection method Resazurin; Absorption (OD600-OD570); plate type 384well; NBS; CORNING #3640
SMILES,Inhibition (Klebsiella pneumoniae) [%],Inhibition (Candida albicans) [%],Inhibition (Cryptococcus neoformans) [%]
Cc1cc(C)c(NC(=O)CSc2nnc3ccc(C(=O)Nc4cccc(F)c4)cn23)c(C)c1,4.12,1.89,-5.55
O=C(Cn1nc2n(CCc3ccccc3)c(=O)c3ccccc3n2c1=O)Nc1ccc2c(c1)OCO2,5.15,15.71,-16.57
Cc1ccccc1NC(=O)Cn1nc2ccc(SC3CCCCC3)nn2c1=O,2.21,-1.85,-16.32
Cc1cc(NC(=O)Cn2c(=O)c3nnc(C(C)C)n3c3ccccc32)ccc1Br,7.01,3.1,-11.52
COc1ccc(NC(=O)Cn2nc3c4cc(-c5cc(C)ccc5C)nn4ccn3c2=O)c(OC)c1,9.51,3.64,-9.3
O=C(CSc1nnc2c(=O)n(-c3cccc(F)c3)ccn12)NCCc1ccccc1,-3.34,5.41,-10.18
Cc1ccc(-c2ccc3nnc(CCC(=O)NCc4ccc(Br)cc4)n3n2)cc1,19,1.12,-7.91
COc1ccc(CNC(=O)CCc2nnc3ccc(-c4ccccc4)nn23)cc1OC,15.01,-1.16,-12.03
C=Cc1ccc(CN(c2ccc(Cl)cc2)S(=O)(=O)c2cccn3c(C)nnc23)cc1,7.52,0.36,-8.75
Cc1cccc(Oc2nccn3c(=O)n(CC(=O)Nc4ccccc4C(F)(F)F)nc23)c1C,10.49,-0.97,-7.67
O=C(Cn1nc2c(Sc3cccc(F)c3)nccn2c1=O)Nc1ccc(F)c(Cl)c1,-2.81,9.34,-8.73
Cc1cc2nn(CC(=O)Nc3ccccc3)c(=O)n2c(Nc2ccc(C)c(F)c2)n1,9.53,4.54,-5.9
Cc1cc2nn(CC(=O)Nc3cccc(C)c3C)c(=O)n2c(Nc2ccc(C)c(F)c2)n1,16.72,5.25,-5.98
Cc1ccc(NC(=O)Cn2nc3c(N4CCOCC4)nc4ccccc4n3c2=O)cc1C,11.25,-0.6,-25.03
Cc1ccc(C)c(Cn2nc3ccc(-c4ccc(C)c(C)c4)nn3c2=O)c1,12.73,1.53,-14.79
CCc1ccc(N(Cc2ccc(F)cc2)S(=O)(=O)c2cccn3c(C)nnc23)cc1,-1.65,6.88,-7.64
CC(C)Cn1c(=O)c2ccc(C(=O)NC3CCCC3)cc2n2c(=O)n(CC(=O)NC3CCCCC3)nc12,4.14,-1.41,-14.36
CCOC(=O)c1ccccc1NC(=O)Cn1nc2c3sc(N4CCCC4)nc3ncn2c1=O,9.28,9.32,-6
Cc1cccc(NC(=O)CSc2nnc3ccc(C(=O)Nc4cccc(F)c4)cn23)c1,11.26,1.08,-17.48
CCc1nnc2c(S(=O)(=O)N(Cc3ccccc3F)c3ccc(F)cc3)cccn12,2.68,1.99,-5.43
COC(=O)c1cccc(NC(=O)Cn2nc3c(Oc4ccccc4)nccn3c2=O)c1,3.42,3.07,-9.43
COc1ccc(-c2cc3c4nn(CC(=O)Nc5cc(OC)ccc5OC)c(=O)n4ccn3n2)cc1,11.83,1.43,-25.14
O=C(Cn1nc2ccc(-c3ccc(Cl)cc3)nn2c1=O)Nc1ccccc1,1.21,1.7,-12.99
O=C(Cn1nc2c(Oc3ccccc3)nccn2c1=O)Nc1cc(F)ccc1F,-4.08,-0.69,-9.47
O=C(Cn1nc2ccc(SC3CCCCC3)nn2c1=O)Nc1ccc(F)c(F)c1,13.05,13.65,-16.79
COc1cccc(CN(c2cccc(C)c2)S(=O)(=O)c2ccc3nnc(C)n3c2)c1,4.27,0.75,-14.81
Cc1ccc(Cl)cc1NC(=O)Cn1nc2c3c4c(sc3ncn2c1=O)CCCCC4,13.99,1.16,-31.5
CCCCc1ccc(NC(=O)Cn2c(=O)c3nnc(C(C)C)n3c3ccccc32)cc1,18.09,-0.74,-30.75
Cc1ccc(Sc2ccc3nn(CC(=O)Nc4ccc(Br)c(C)c4)c(=O)n3n2)cc1,2.67,11.69,-8.57
COc1ccc(CNC(=O)CSc2nnc3c4cc(-c5ccc(C)cc5)nn4ccn23)cc1OC,9.92,-0.42,-20.85
